# Experimental data taken from PMC7862700, “An all-to-all approach to the identification of sequence-specific readers for epigenetic DNA modifications on cytosine”.
# Tests used:
# Test in all cases: DAPPL (digital affinity profiling via proximity ligation, sequencing); 10 mM Tris-HCl pH 7.5, 50 mM NaCl, 1 mM DTT, 4% glycerol, room temperature, 30 min; GST-TFs on glutathione beads, 16-mer random dsDNA library, 0.1% formaldehyde crosslink after washing; high values mean tight binding
# Conditions in all cases: protein: recombinant; tags: N-terminal GST; dsDNA, one strand shown
# ETV1 = ETV1 (Homo sapiens, UniProt P50549 1-477)
# Outline: (§1)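 In yeast, human transcription factors were expressed with a GST fusion, then pulled down on glutathione beads and given DNA barcodes. Pooled with a tag-only sample, they were exposed to 200 nmole of a 16-mer random double-stranded DNA library (Tris/NaCl/DTT/glycerol buffer, room temperature, 30 min), washed, crosslinked with 0.1% formaldehyde, proximity-ligated using BsaI/T4 ligase for 1 h at 37 °C, PCR-amplified and read on an Illumina NextSeq500. Each hexamer's frequency of reads for a factor, divided by the matching frequency for the tag-only sample, gives the binding signal.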
# ERF = biological target: T1, ERF (Homo sapiens, UniProt P50548 1-548)
# T1 sequence: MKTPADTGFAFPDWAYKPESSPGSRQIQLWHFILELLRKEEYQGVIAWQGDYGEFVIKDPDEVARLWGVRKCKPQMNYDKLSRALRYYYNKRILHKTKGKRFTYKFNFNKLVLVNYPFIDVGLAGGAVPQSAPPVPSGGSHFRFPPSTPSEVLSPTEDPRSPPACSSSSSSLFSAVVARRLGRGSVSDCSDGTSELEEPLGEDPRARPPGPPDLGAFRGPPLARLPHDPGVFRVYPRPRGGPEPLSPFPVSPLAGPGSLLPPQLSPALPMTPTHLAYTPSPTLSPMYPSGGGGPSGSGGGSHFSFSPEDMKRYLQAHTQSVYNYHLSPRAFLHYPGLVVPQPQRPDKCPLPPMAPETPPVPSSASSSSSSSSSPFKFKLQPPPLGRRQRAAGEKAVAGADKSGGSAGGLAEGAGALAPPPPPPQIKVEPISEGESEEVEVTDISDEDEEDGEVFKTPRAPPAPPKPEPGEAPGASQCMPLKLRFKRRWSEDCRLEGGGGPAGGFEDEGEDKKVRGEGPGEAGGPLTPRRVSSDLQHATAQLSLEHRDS
# Outline: as §1
# ETV3L = biological target: T2, ETV3L (Homo sapiens, UniProt Q6ZN32 1-361)
# T2 sequence: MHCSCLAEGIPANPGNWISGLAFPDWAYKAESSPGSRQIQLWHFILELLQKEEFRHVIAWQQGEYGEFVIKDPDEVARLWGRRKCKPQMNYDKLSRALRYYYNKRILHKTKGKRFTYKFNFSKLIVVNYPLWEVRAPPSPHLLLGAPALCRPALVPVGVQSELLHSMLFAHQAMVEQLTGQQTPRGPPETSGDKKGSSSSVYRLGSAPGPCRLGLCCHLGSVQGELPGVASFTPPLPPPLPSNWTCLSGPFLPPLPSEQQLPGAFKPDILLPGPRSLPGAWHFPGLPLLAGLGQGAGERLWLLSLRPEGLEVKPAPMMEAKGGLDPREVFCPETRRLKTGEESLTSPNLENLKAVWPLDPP
# Outline: as §1
# ETS2 = biological target: T3, ETS2 (Homo sapiens, UniProt P15036 1-469)
# T3 sequence: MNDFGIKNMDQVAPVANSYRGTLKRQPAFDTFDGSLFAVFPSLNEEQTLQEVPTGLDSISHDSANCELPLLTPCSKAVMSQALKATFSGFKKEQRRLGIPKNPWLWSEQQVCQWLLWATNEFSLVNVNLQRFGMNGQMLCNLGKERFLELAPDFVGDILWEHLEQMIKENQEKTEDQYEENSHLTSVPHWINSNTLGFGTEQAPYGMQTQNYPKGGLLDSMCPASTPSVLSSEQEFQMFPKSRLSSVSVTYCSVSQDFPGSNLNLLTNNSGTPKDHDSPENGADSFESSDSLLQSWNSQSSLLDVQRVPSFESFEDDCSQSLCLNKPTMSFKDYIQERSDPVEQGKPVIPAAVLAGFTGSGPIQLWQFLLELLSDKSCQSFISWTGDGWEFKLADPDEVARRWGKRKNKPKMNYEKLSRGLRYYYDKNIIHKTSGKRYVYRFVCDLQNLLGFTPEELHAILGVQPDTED
# Outline: as §1
# SPDEF = biological target: T4, SPDEF (Homo sapiens, UniProt O95238 1-335)
# T4 sequence: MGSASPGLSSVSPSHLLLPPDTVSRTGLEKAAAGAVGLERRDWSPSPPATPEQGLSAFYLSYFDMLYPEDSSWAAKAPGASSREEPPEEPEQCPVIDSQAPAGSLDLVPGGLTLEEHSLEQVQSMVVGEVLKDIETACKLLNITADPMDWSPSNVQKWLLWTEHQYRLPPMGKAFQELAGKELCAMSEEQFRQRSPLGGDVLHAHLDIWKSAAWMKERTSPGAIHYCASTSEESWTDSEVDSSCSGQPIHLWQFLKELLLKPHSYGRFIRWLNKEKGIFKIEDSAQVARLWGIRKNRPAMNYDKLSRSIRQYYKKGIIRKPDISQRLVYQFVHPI
# Outline: as §1
# ETV7 = biological target: T5, ETV7 (Homo sapiens, UniProt Q9Y603 1-341)
# T5 sequence: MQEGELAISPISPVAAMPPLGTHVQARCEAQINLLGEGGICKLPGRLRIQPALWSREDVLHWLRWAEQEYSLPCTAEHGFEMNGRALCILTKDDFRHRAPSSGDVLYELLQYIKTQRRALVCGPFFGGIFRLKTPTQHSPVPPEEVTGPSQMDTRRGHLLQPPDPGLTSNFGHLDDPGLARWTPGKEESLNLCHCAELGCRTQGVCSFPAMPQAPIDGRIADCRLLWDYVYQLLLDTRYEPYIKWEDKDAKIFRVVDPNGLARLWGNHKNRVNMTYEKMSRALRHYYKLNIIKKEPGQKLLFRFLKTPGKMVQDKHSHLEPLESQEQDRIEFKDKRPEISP
# Outline: as §1
# ELF5 = biological target: T6, ELF5 (Homo sapiens, UniProt Q9UKW6-2 1-255)
# T6 sequence: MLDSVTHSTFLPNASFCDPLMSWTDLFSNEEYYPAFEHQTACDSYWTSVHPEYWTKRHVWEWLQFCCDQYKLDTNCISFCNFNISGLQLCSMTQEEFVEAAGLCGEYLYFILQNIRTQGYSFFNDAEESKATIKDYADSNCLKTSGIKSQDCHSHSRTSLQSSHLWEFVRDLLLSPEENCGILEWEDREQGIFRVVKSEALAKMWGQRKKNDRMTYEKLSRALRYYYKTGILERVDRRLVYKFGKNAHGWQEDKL
# Outline: as §1
# ETV3 = biological target: T7, ETV3 (Homo sapiens, UniProt P41162-2 1-143)
# T7 sequence: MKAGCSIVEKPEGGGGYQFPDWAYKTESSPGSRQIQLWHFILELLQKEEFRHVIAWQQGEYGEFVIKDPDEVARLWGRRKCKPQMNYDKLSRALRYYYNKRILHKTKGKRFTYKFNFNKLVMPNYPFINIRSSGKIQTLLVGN
# Outline: as §1
# ETV6 = ETV6 (Homo sapiens, UniProt P41212 1-452)
# Outline: as §1
# Chain of ETV1 (P50549 whole entry, the tested form may be a part): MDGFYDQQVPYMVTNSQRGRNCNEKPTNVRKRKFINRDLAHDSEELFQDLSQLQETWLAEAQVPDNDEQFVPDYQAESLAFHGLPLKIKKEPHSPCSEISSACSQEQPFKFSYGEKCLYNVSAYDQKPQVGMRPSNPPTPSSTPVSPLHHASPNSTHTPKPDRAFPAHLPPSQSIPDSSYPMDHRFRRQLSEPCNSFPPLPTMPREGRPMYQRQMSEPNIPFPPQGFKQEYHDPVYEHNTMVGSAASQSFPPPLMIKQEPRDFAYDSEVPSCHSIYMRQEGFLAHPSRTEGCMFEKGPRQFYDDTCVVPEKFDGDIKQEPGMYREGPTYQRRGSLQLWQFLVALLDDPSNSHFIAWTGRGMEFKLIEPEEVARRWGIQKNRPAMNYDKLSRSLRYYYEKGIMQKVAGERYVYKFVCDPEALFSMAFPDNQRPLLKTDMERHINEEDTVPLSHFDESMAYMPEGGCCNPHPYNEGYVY
# Chain of ETV6 (P41212 whole entry): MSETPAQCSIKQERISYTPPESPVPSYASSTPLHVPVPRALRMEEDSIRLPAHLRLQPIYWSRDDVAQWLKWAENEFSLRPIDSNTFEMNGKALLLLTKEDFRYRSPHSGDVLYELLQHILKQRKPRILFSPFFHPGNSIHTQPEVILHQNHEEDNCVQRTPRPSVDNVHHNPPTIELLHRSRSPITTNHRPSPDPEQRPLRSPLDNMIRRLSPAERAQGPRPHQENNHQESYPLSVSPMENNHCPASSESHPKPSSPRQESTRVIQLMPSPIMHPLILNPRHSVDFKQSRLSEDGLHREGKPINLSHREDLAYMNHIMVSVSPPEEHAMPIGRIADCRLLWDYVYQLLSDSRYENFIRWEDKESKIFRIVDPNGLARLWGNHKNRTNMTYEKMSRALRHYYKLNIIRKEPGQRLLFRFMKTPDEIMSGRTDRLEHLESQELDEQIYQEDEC
sequence,measurement,setting,value
GAATTC,binding signal,ETV1,"1.34 fold enrichment (6-mer frequency, TF over GST control)"
same,binding signal,ERF,"1.38 fold enrichment (6-mer frequency, TF over GST control)"
same,binding signal,ETV3L,"1.41 fold enrichment (6-mer frequency, TF over GST control)"
same,binding signal,ETS2,"1.33 fold enrichment (6-mer frequency, TF over GST control)"
same,binding signal,SPDEF,"1.33 fold enrichment (6-mer frequency, TF over GST control)"
same,binding signal,ETV7,"1.32 fold enrichment (6-mer frequency, TF over GST control)"
same,binding signal,ELF5,"1.32 fold enrichment (6-mer frequency, TF over GST control)"
same,binding signal,ETV3,"1.35 fold enrichment (6-mer frequency, TF over GST control)"
same,binding signal,ETV6,"1.2 fold enrichment (6-mer frequency, TF over GST control)"
